Source: PubChem (several laboratories)
Gli-Sufu antag – Gli-Sufu pathway antagonists, primary screen, luciferase luminescence, Sufu-KO-LIGHT cells, uHTS; Sufu-KO-LIGHT fibroblasts, Gli luciferase reporter luminescence; inhibition, % at 5 µM; 340,000 compounds, 0.74% hits; AID 588413, 2011;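 active means inhibition above about 55%, limit read from the data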;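 further: 0% = DMSO-treated cells and 100% = wells with medium but no cells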
Shn3 inh set2 – reduction of Shn3 3'UTR firefly luciferase signal, primary screen, Schnurri-3 inhibitor project, cell-based, Clone20 osteoblasts, set 2. inhibition, % at 12.5 µM. Clone20 osteoblast Shn3 3'UTR firefly luciferase, 24 h. 360,000 compounds, 0.52% hits;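 active means mean inhibition of at least 75% with every replicate also reaching 75%; inconclusive means mean inhibition at least 75% but some replicate below; inactive means mean inhibition below 75%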;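 further: 0% = median of neutral control wells and 100% = pilot-screen positive control compound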
697 NFkB inh – inhibitors of PMA/ionomycin-induced NF-kB reporter, 697 cells, primary screen, B-cell NF-kB inhibitor project, cell-based, luminescence, uHTS; 697 B-cell NF-kB luciferase reporter, 16 h; inhibition, % at 4 µM; 330,000 compounds, 0.33% hits; AID 435022, 2010; in the data active means inhibition above about 35%
MITF TRPM1 inh – inhibitors of MITF-dependent TRPM1 promoter reporter, primary screen, cell-based, SK-MEL-5, single point, luciferase | inhibition, % at 12.5 µM | 330,000 compounds, 0.83% hits | SK-MEL-5 TRPM1 promoter luciferase, 24 h;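 active means mean inhibition across replicates of 60% or more, whatever share of single replicates reaches that level; inconclusive means some that reach 60%, reason not given; inactive means mean inhibition across replicates below 60%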
EBV LMP1 NFkB – EBV LMP1-driven NF-kappaB luciferase reporter inhibitors, primary screen, cell-based, luminescence, single point | AID 504558, 2011 | LMP1-induced NF-kappaB luciferase reporter cells | inhibition, % at 12.5 µM | 350,000 compounds, 0.69% hits; in the data active means inhibition above about 41%; inconclusive means no clear call, values can overlap the other calls;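 further: 0% = neutral control wells and 100% = reference inhibitor control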
Jurkat NFkB inh – inhibitors of induced NF-kB luciferase reporter, primary screen, TCR NF-kB activation inhibitor project, cell-based, luminescence, uHTS. inhibition, % at 4 µM. 330,000 compounds, 0.53% hits. Jurkat, PMA/ionomycin-induced NF-kB luciferase reporter; in the data active means inhibition above about 50%
Jurkat NFkB conf – PMA/ionomycin-induced NF-kB reporter inhibitors, Jurkat retest, confirmation, T-cell NF-kB inhibitor project, cell-based, luminescence, single concentration | shares compounds with Jurkat NFkB inh | Jurkat NF-kB luciferase, 16 h | inhibition, % at 4 µM | 2,700 compounds, 27% hits | AID 435020, 2010;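 active means inhibition reaching about 45% at 4 µM in either replicate, limit read from the data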;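 further: plate controls were PMA/ionomycin stimulated DMSO wells for no effect and unstimulated DMSO wells for full effect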
697 NFkB conf – PMA/ionomycin-induced NF-kB reporter inhibitors, 697 retest, confirmation, B-cell NF-kB inhibitor project, cell-based, luminescence, single concentration. inhibition, % at 4 µM. 697 B-cell NF-kB luciferase, 16 h. AID 449746, 2010. 2,000 compounds, 35% hits. shares compounds with 697 NFkB inh; in the data active means inhibition mostly above about 28%, no sharp cut-off; inactive means mostly below about 22%
Gli antag conf – Gli-SUFU pathway antagonists, confirmation, single concentration, luciferase luminescence, Sufu-KO-LIGHT cells | shares compounds with Gli-Sufu antag | Gli luciferase reporter | 2,500 compounds, 40% hits | inhibition, % at 5 µM;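 active means mean inhibition at 5 µM reaching about 45%, limit read from the data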;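 further: plate controls were DMSO-treated cells for no effect and wells lacking cells for full effect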
Gli cytotox – cytotoxicity in Sufu-KO-LIGHT cells, confirmation, cytotoxicity control for Gli-SUFU antagonist project, cell-based, ATP luminescence, single concentration; 2,500 compounds, 32% hits; shares compounds with Gli-Sufu antag; cytotoxicity, % at 5 µM;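 active means mean cytotoxicity at 5 µM above about 25%, limit read from the data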;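 further: cells exposed to compound overnight for roughly 16 to 18 hours; plate controls were DMSO wells with cells for no effect and medium without cells for full effect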
Wnt3a cs – Wnt3a reporter signal inhibition, confirmation, counter-screen for Gli-SUFU antagonist project, Wnt-LIGHT cells, luminescence, single concentration | shares compounds with Gli-Sufu antag | Wnt3a-driven luciferase reporter | inhibition, % at 6.25 µM | 2,500 compounds, 20% hits | AID 651995, 2013;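 active means mean inhibition above about 25%, limit read from the data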
* hit, by the source's call; ? = inconclusive; · = no result given. Most compounds without a hit are left out; they make up all but 2.3% or so of the library.

SMILES	Gli-Sufu antag	Shn3 inh set2	697 NFkB inh	MITF TRPM1 inh	EBV LMP1 NFkB	Jurkat NFkB inh	Jurkat NFkB conf	Gli antag conf	Gli cytotox	Wnt3a cs	others
O=C(Nc1cccc(NC(=O)c2ccco2)c1)c1ccccc1	52.2	-38.2	-9.8	-18.2	6.9	-23.1	·	15.7	7.0	17.9
COc1ccc(O)c(C(=O)CC(=O)c2ccccc2)c1	·	·	-251.2	·	·	-157.6	-107.9	·	·	·	697 NFkB conf=-196.1
COC(=O)C1=C(CN2CCCc3ccccc32)NC(=O)NC1c1ccc(F)cc1 (stereo not drawn)	82.2*	73.6	0.9	86.8*	37.5	54.4*	78.8*	35.7	19.1	72.0*
Cc1cc(N2CCC(C)CC2)nc(NCc2ccccc2)n1	51.9	19.3	-27.6	-4.2	5.6	53.3*	4.2	21.6	31.2*	-16.6
Cc1c(C(=O)N/N=C/c2ccc(Cl)cc2)[nH]c2ccc(Cl)cc12	50.1	30.0	22.6	14.4	-4.6	52.5*	51.1*	54.5*	57.7*	-34.0
Cc1cc(N2CCN(c3nc4ccccc4s3)CC2)n2ncnc2n1	71.2*	51.3	53.7*	1.6	4.6	61.7*	54.0*	66.1*	38.5*	-18.8	697 NFkB conf=42.0*
COc1cc(CSc2nnnn2-c2ccc(C)cc2)cc(OC)c1OC	69.2*	90.4*	44.2*	23.5	26.7	58.7*	60.2*	68.1*	27.3*	40.3*	697 NFkB conf=47.1*
CCc1nnc(NC(=O)CCC(=O)NCC2CCCO2)s1 (stereo not drawn)	50.0	11.2	21.0	5.8	-0.2	8.6	·	21.6	22.6	-13.9
Cc1cc(Cl)c2oc(C(=O)N3CCN(c4ccncc4)CC3)c(C)c2c1	68.0*	66.0	-50.1	-2.6	-20.6	61.0*	15.2	25.6	22.9	-36.0
O=c1[nH]c(/C=C2\C=Nc3ccccc32)c(O)n1Cc1ccccc1F	56.2*	70.5	-18.4	7.3	-58.1	84.0*	9.6	65.3*	26.7*	10.4
O=S(=O)(c1ccc2c(c1)OCCO2)N1CCN(c2ncnc3sccc23)CC1	64.0*	88.8*	3.8	3.0	18.7	51.5*	54.0*	60.6*	48.1*	21.9
COc1cc(OC)c(NS(=O)(=O)c2ccc(Cl)c(C(=O)OC(C)C(=O)N3CCCC3)c2)cc1Cl (stereo not drawn)	50.6	75.6	-14.2	3.3	0.9	-0.4	·	25.3	13.5	-14.4
Cc1ccc(OCC(=O)N/N=C\c2ccc(C)o2)c([N+](=O)[O-])c1	-24.2	-3.6	·	-7.3	-4.2	·	·	·	·	·
CN(C)c1cc[n+](CC(=O)c2ccc(-c3ccccc3)cc2)cc1	87.5*	72.9	61.8*	70.2*	-14.6	73.2*	60.2*	85.9*	38.0*	38.8*	697 NFkB conf=46.0*
CC[n+]1c(/C=C/N(C)c2ccccc2)oc2ccccc21	85.2*	74.3	16.0	53.2	33.9	59.6*	53.8*	87.0*	42.3*	33.0*
COc1cc(C2C(C#N)=C(N)Oc3cc4c(cc32)OCO4)cc(OC)c1OC (stereo not drawn)	57.9*	-7.3	-139.9	77.1*	7.1	77.0*	46.4	55.9*	51.0*	4.1
CN1CCN(NC(=O)c2ccc(Cl)s2)CC1	51.8	-1.9	12.5	-0.2	1.5	4.0	·	13.6	0.0	15.1
Cc1cc(C)nc(SCC(=O)Nc2ccnc3ccccc23)n1	64.4*	?	23.3	18.2	7.2	63.9*	64.7*	66.7*	13.9	41.0*
O=C(Nc1ccc2ccccc2c1)c1ccccc1F	-91.2	-4.6	-328.1	-7.7	-50.9	-220.5	-134.9	·	·	·	697 NFkB conf=-321.8
O=C(CCS(=O)(=O)c1ccccc1)Nc1ccc(-c2nc3ccccc3s2)cc1	-89.7	-4.9	-381.6	-23.5	-29.6	-161.1	-96.0	·	·	·	697 NFkB conf=-274.9
COc1ccc(Cl)cc1C(=O)Nc1nc2ccccc2[nH]1	-79.8	7.4	-385.1	53.5	17.7	-76.6	·	·	·	·	697 NFkB conf=-439.4
CC(=O)c1c(C)[nH]c(C(=O)OCC(=O)Nc2ccc(C)cc2[N+](=O)[O-])c1C	77.3*	79.1	48.5*	-3.2	-1.8	61.7*	68.8*	80.0*	26.5*	27.6*	697 NFkB conf=26.7
Cc1ccc(C(=O)NC2CCC(C)CC2)o1 (stereo not drawn)	-31.6	-52.5	-20.3	-39.3	-21.0	-10.6	·	·	·	·
CC1CCC(C(C)C)C(OC(=O)C[n+]2cccc(C(N)=O)c2)C1 (stereo not drawn)	-27.7	5.2	11.6	-3.9	-8.0	0.9	·	·	·	·
COC(=O)Cc1ccc(NC(=O)c2ccc(C(C)(C)C)cc2)cc1	72.2*	73.0	77.1*	59.3	48.4*	64.0*	78.6*	76.8*	45.5*	102.3*	697 NFkB conf=73.6*
CCOc1ccc(N(CC(=O)Nc2ccccc2OCC)S(=O)(=O)c2c(C)noc2C)cc1	53.4	-9.4	-25.1	64.8*	9.3	57.3*	61.6*	63.5*	51.8*	47.2*
COc1ccc(NS(=O)(=O)c2ccc(-c3cnc(C4CC4)o3)cc2)cc1OC	71.8*	81.8	17.4	-1.5	6.6	57.0*	67.9*	71.1*	59.1*	28.8*
CCn1c(C)c(C(C)=O)c(N2CCC(C(N)=O)CC2)nc1=S	2.4	2.2	-2.5	1.7	1.2	19.4	·	·	·	·
CCn1c2ccccc2c2cc(NC(=O)c3cc(OC)cc(OC)c3)ccc21	59.1*	8.9	2.9	45.7	-7.9	59.8*	41.5	62.2*	54.7*	-10.1
